Reference: PubChem BioAssay (NCATS)
Inconclusive results are not listed. The source made the active and inactive calls. Calls follow the shape of the dose curve; as a rule, active = well fitted curve in the direction sought with a large enough effect; inconclusive = small, poorly fitted or top-dose-only effect, or another doubt; inactive = no such curve, though single readings can be large; an effect the other way counts as inactive or inconclusive.

What was measured:
[1] = biological target: DNA repair nuclease/redox regulator APEX1 (Homo sapiens) (UniProt P27695); test: qHTS Validation Assay for Inhibitors of the Human Apurinic/apyrimidinic Endonuclease 1 (APE1) (AID 1705;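 also: TAMRA fluorescence gain over two minutes as APE1 cuts a quenched THF abasic duplex; series mostly up to about 57 µM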)
How it was run: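 Human APE1 was preincubated with compound for 15 min at room temperature, then 50 nM (final) THF-abasic double-stranded DNA substrate bearing 5'-TAMRA and 3'-BHQ-2 was added. Incision-driven fluorescence rise (ex 525/em 598 nm) was read kinetically.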

[2] = Counterscreen for APE1 Inhibitors: Fluorescent Dye Displacement Validation Assay (AID 1707)
How it was run: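 Endpoint fluorescence read at 480 nm excitation / 540 nm emission; DNA-binding compounds lower signal by displacing 250 nM Thiazole Orange from 50 nM dsDNA containing a tetrahydrofuran abasic site, Tris-HCl pH7.5 buffer with NaCl and MgCl2.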

[3] = biological target: Endonuclease 4 (Escherichia coli (strain K12)) (UniProt P0A6C1); test: Counterscreen for APE1 Inhibitors: qHTS Validation Assay for Inhibitors of Endonuclease IV (AID 1708)
How it was run: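 Incision of a double-stranded 50 nM TAMRA/BHQ-2 abasic substrate was followed kinetically (525/598 nm, reads every 60 s) after 15 min enzyme–compound preincubation with 2 nM EndoIV in pH 7.5 Tris buffer with MgCl2, DTT and Tween-20; concentration-response format.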

[4] = qHTS for differential inhibitors of proliferation of Plasmodium falciparum line 7G8 (AID 1815);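 also: parasite growth measured after three days of incubation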; also: potency is read from the fitted curve at half-maximal effect
[5] = qHTS for differential inhibitors of proliferation of Plasmodium falciparum line GB4 (AID 1816); settings: Potency: Plasmodium falciparum GB4 proliferation inhibition;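 also: parasite growth measured after 72 h incubation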; also: potency is read from the fitted curve at half-maximal effect
[6] = qHTS for differential inhibitors of proliferation of Plasmodium falciparum line 3D7 (AID 1876); also: potency is read from the fitted curve at half-maximal effect
[7] = qHTS for differential inhibitors of proliferation of Plasmodium falciparum line D10 (AID 1877);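 also: parasites grown with compound for 72 h before DNA staining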; also: potency is read from the fitted curve at half-maximal effect
[8] = qHTS for differential inhibitors of proliferation of Plasmodium falciparum line Dd2 (AID 1882); settings: Potency: Plasmodium falciparum Dd2 proliferation inhibition; also: nearly all actives have a fitted effect of over 65% in size; also: potency is read from the fitted curve at half-maximal effect
How it was run: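 SYBR Green DNA fluorescence (ex 485, em 535 nm) after overnight lysis quantifies parasite growth; compound exposure lasted 72 h at 37 C on infected red cells at 2.5% hematocrit, 0.3% parasitemia (final). Artemisinin 0.29 uM and vehicle wells define normalization.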

[9] = qHTS for differential inhibitors of proliferation of Plasmodium falciparum line W2 (AID 1883); settings: Potency: Plasmodium falciparum W2 proliferation inhibition;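 also: parasites grown with compound for 72 h before lysis and staining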; also: potency is read from the fitted curve at half-maximal effect
[10] = qHTS for differential inhibitors of proliferation of Plasmodium falciparum line HB3 (AID 1886); settings: Potency: Plasmodium falciparum HB3 proliferation inhibition;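 also: parasites grown with compound for 72 h before SYBR Green readout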; also: potency is read from the fitted curve at half-maximal effect

Measured: Potency

Chain of DNA repair nuclease/redox regulator APEX1 (Homo sapiens) (P27695 whole entry, looked up): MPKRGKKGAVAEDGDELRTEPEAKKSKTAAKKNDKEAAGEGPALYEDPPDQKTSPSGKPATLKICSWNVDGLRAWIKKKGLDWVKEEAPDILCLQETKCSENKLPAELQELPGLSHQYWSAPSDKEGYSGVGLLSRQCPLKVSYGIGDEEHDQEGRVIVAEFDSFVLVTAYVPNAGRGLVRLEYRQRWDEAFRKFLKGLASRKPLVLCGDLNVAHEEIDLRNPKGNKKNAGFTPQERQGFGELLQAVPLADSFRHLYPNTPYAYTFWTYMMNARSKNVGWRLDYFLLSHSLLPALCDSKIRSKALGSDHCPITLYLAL

O=C(O)c1nn(Cc2ccc(Cl)cc2Cl)c2ccccc12
inactive: all assays above

NC(N)=N/N=C/c1c(Cl)cccc1Cl
active: [4] 11.2 µM | [5] 11.2 µM | [6] 6.31 µM | [7] 11.2 µM | [9] 3.98 µM | [10] 6.31 µM

NC(=O)CN1CCCC1=O
inactive: all assays above

CNC(=O)Oc1ccc2c(c1)[C@]1(C)CCN(C)[C@@H]1N2C
active: [4] 5.01 µM | [5] 3.98 µM | [6] 4.47 µM | [7] 4.47 µM | [9] 7.08 µM | [10] 5.01 µM

COC(=O)C1=CCCN(C)C1
not listed: [9]
inactive: all other assays above

NC(N)=NC(=O)c1nc(Cl)c(N)nc1N
active: [5] 12.6 µM | [6] 11.2 µM | [7] 8.91 µM | [9] 8.91 µM | [10] 10 µM

COc1ccc(C(=O)N2CCCC2=O)cc1
inactive: all assays above

CCCCCCCCC(=O)NCc1ccc(O)c(OC)c1
inactive: [1] | [2] | [4] | [7] | [8] | [10]

O=C1CC2(CCCC2)CC(=O)N1CCCCN1CCN(c2ncccn2)CC1
active: [4] 10 µM | [9] 10 µM

C[N+](C)(C)CCCCCCCCCC[N+](C)(C)C
active: [4] 5.01 µM | [5] 3.98 µM | [6] 0.355 µM | [7] 1.26 µM | [8] 10 µM | [9] 0.562 µM | [10] 1.78 µM

CC(N)C(=O)OC(C)(C)Cc1ccc(Cl)cc1 (centres undefined)
inactive: [1] | [2] | [7]
active: [4] 5.62 µM | [5] 1 µM | [8] 5.62 µM | [9] 1.41 µM | [10] 14.1 µM

COC(=O)C1=C(C)NC(C)=C(C(=O)OC)C1c1ccccc1[N+](=O)[O-]
active: [9] 12.6 µM

c1ccc2nc(N3CCNCC3)ccc2c1
inactive: [1] | [2] | [7] | [10]
active: [4] 7.94 µM | [5] 11.2 µM | [9] 7.08 µM

Cc1cc(C(C)(C)C)cc(C)c1CC1=NCCN1
inactive: [3]
active: [4] 7.94 µM | [5] 8.91 µM | [9] 5.62 µM
